SF-1 inh: blocks the human nuclear receptor SF-1; AID 525; 65,000 compounds, 0.55% hits; CHO-K1 Gal4-SF-1 LBD luciferase reporter; inhibition, % at 10 µM; Q13285;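 active = inhibition above the mean inhibition of all tested compounds plus 3 SD, cut at about 48% in these data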;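 note: 0% = SF-1 transfected cells with DMSO and 100% = mock-transfected cells lacking SF-1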
Target sequence (Q13285 whole entry, looked up, the tested form may be a part): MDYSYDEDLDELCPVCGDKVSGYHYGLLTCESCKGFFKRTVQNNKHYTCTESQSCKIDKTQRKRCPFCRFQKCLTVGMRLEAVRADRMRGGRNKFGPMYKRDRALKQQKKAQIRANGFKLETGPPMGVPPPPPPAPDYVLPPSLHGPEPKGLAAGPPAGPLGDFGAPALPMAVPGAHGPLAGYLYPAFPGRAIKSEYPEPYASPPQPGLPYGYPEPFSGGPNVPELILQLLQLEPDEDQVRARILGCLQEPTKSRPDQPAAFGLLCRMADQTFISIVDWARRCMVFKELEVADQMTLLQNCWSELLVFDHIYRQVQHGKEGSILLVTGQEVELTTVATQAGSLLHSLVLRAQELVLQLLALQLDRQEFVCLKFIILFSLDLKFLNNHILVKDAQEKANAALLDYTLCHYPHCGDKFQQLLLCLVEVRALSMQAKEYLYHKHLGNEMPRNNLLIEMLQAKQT
* hit, by the source's call. This is one part of a sample in which hits are shown more often than they occur.

SMILES	SF-1 inh
CC(=O)c1sc(Nc2nc3ccc(F)cc3s2)nc1C	-53
CCCCOc1ccc(-c2ncc(Cl)cn2)cc1	-26
CCC(=O)c1ccccc1OCCSc1nc(C)cc(=O)[nH]1	13
O=C(CS(=O)(=O)c1ccccc1)c1ccc2c(c1)OCCO2	-52
c1ccc(-c2ccc(-c3ccccn3)nn2)nc1	53*
O=C(CCc1c[nH]c2ccccc12)NCC1CCCO1 (stereo not given)	-4
COc1cc(OC)cc(-c2cc3nc(C)c(CCC(=O)O)c(C)n3n2)c1	79*
CCC(OC(=O)c1ccco1)C(=O)NCc1ccco1 (stereo not given)	13
Nc1nonc1-c1noc(CCCN2C(=O)c3ccccc3C2=O)n1	-50
CCCCCCC(=O)c1c(C)[nH]c(C(=O)OCC)c1C	-53
COC(=O)c1sccc1NC(=O)CN1CCN(c2ccc(F)cc2)CC1	-9
O=C(Nc1nc2ccccc2[nH]1)c1ccccc1F	84*
Cc1nn(-c2nc3ccccc3s2)c(C)c1Oc1ccccc1O	-58
Cc1ccc2c(c1)nnn2C1CCN(S(=O)(=O)c2ccc(C(=O)N3CC(C)CC(C)C3)cc2)CC1 (stereo not given)	-24
Cn1c(-n2c(-c3ccco3)nc3ccccc3c2=O)nc2ccccc21	15
COc1ccc(CNC(=O)CCc2nc(-c3ccccc3F)no2)c(OC)c1	3
CCc1ccccc1N(CC(=O)NCc1ccco1)C(=O)c1snc(C(N)=O)c1N	-5
O=C(NC1CCCCC1)c1ccc(S(=O)(=O)N2CCCCC2)cc1	-14
COc1cccc2c(=O)n(CC(=O)N3CCCc4ccccc43)ccc12	-10
CSC1=C(C#N)C(C)C2=C(CC(C)(C)CC2=O)N1 (stereo not given)	-3
Cc1cc(NC(=O)CCCS(=O)(=O)c2nc(-c3cccs3)cc(C(F)(F)F)n2)no1	48*
Cc1cc(C)c2cc(C(c3nnnn3CC3CCCO3)N3CCN4CCCC4C3)c(=O)[nH]c2c1 (stereo not given)	-1
CC(C)(CC(=O)O)Cc1nc(-c2ccc(Cl)cc2)no1	-63
Cc1cccc(NC(=O)Nc2ccc(C#N)cc2)n1	71*
CC1CCN(c2nc3ccc(C(=O)O)cc3s2)CC1	94*
SMILES	SF-1 inh
Cc1oc2cc3c(C(=O)OCCN(C)C)c(C)oc3cc2c1C(=O)OCCN(C)C	79*
COCCCNC(=O)CS(=O)Cc1nc(-c2ccccc2C)oc1C (stereo not given)	-18
COCCNC(=O)c1ccc2ccccc2n1	-8
CCn1c(SCc2cccnc2)nnc1-c1c[nH]c2ccccc12	1
Cc1cccc(NC(=O)CSc2nnc(-c3cc(C)n(-c4ccccc4)c3C)o2)c1C	73*
COc1cc(NS(=O)(=O)c2ccc(C)cc2C)cc(OC)c1OC	62*
COc1ccccc1OCC(=O)Nc1ccc(S(=O)(=O)Nc2nc(C)cc(C)n2)cc1	3
CCOC(=O)CNc1nc(OCC#N)nc(N2CCOCC2)n1	3
CCOc1ccc(C2=Nn3c(nnc3-c3ccccc3OC)SC2)cc1	73*
CC1CCN(C(=O)C2Cc3ccccc3CN2S(=O)(=O)c2ccc(F)cc2)CC1 (stereo not given)	-6
COCCNC(=O)c1cc(-c2ccccc2OC)on1	-71
CC(=O)/C=C(\C)Nc1ccc(-c2cnc(-c3ccccc3)o2)cc1	-57
CCOC(=O)c1sc(NC(=O)c2cc3c(C)nn(-c4ccccc4)c3s2)nc1C	8
O=C(Nc1ccc(N2CCOCC2)c(Cl)c1)c1ccc(Br)o1	-67
CCN(CC)c1ccc(C=N/C(C#N)=C(\N)C#N)cc1	-57
COc1ccc2nc(N3CCCCC3)c(C#N)cc2c1	-50
Cc1ccc(Nc2cc(C)nn2-c2nc(C)cc(=O)[nH]2)cc1	96*
Cc1ccccc1NC(=O)N1CCCC(c2nc(-c3ccc(C(C)C)cc3)no2)C1 (stereo not given)	51*
COC(=O)CSc1nnc(-c2ccncc2)n1N	0
COC(=O)c1ccc(CSc2nc(C)nc3sc(C)c(C)c23)o1	16
O=C1CCCC2=C1C(c1ccco1)Nc1ccc3ccccc3c12 (stereo not given)	4
Cc1cccc(-n2ncc3c(N4CCOCC4)ncnc32)c1	65*
CCOC(=O)c1c(N)sc2c1CCS(=O)(=O)C2	5
COc1ccc(CNC(=O)C2CC(=O)N(c3ccc(OCC(=O)N4C(C)CCCC4C)cc3)C2)cc1 (stereo not given)	15
CCOC(=O)c1ccc(NS(=O)(=O)c2ccc3[nH]c(=O)[nH]c3c2)cc1	-6
SMILES	SF-1 inh
CCCS(=O)(=O)c1nnnn1-c1cccc(OC)c1	58*
CCC(=O)Nc1ccc(-c2nnc(-c3ccccc3)o2)cc1	-34
COc1ccc(OC)c(S(N)(=O)=O)c1	-13
Cc1cccc(-n2ncc3c(N4CCC(C)CC4)ncnc32)c1	-70
COc1ccc2sc(NC(C)=O)nc2c1	-50
CC1(C)CNC(=O)c2sc(N3CCOCC3)nc2C1	-4
Cc1nc2ccccn2c1P(=Nc1ccccc1)(N(C)C)N(C)C	3
CCN1C(=Nc2ccc(Cl)cc2)SC/C1=C\C(=O)OC	-2
Cc1ccccc1-c1nc2cc(N)ccc2o1	-58
Cn1c(=O)c2c(nc(N3CCCCCC3)n2Cc2cccc3ccccc23)n(C)c1=O	3
C=CCNc1ncnc2c1cnn2-c1ccc(Cl)cc1	-50
c1ccc(-c2nc(NCC3CCCO3)c3ccccc3n2)nc1 (stereo not given)	1
Nc1ccc2oc(CCc3ccccc3)nc2c1	-79
CC(C)(C)c1cc(CN2CCCC(O)C2)c(O)c(C(C)(C)C)c1 (stereo not given)	14
O=C(Nc1ccc(S(=O)(=O)N2CCOCC2)cc1)c1cccs1	-1
CCN1CCN(c2ncnc3c2cnn3-c2ccccc2)CC1	-56
COC(=O)CCc1c(C)nn(-c2ccccc2)c1C	-9
O=C(Cc1ccc(Cl)cc1)Nc1ccc(-c2nnc(-c3ccco3)o2)cc1	53*
Cc1ccc2c(c1)NC(=O)C(CC(=O)NCCCN1CCN(c3cc(Cl)ccc3C)CC1)O2 (stereo not given)	13
CC(=O)Nc1ccc(C(=O)Nc2ccc(S(=O)(=O)N3CCCC3)cc2)cc1	11
Cn1c(=O)c2c(ncn2CCCNC2=CC(C)(C)CC(=O)C2)n(C)c1=O	8
COc1cccc2sc(Nc3nc(-c4ccccn4)cs3)nc12	96*
COc1ccccc1-c1nnc2n1N=C(c1ccc(O)c(O)c1)CS2	67*
CCOc1ccc(C)cc1S(=O)(=O)Nc1cccnc1	-12
O=C(CN1CCN(CC(=O)Nc2ccccn2)CC1)Nc1ccccn1	8
SMILES	SF-1 inh
O=c1c2ccccc2nnn1CSc1nnc2ccccn12	-78
CCCCN(CCCC)S(=O)(=O)c1ccc(C(=O)Nc2nnc(CSC)o2)cc1	55*
O=C(COc1ccccc1Cl)Nc1ccc(Cl)cn1	-74
Cc1ccc(-n2ncc3c(N4CCCC4)ncnc32)c(C)c1	-66
O=C(Cn1cnc2ccccc21)NCCCN1CCOCC1	-24
Cc1ccc(OCC(=O)Nc2ccc(N3CCOCC3)cc2)cc1	-2
Cc1c(CCC#N)c(N2CCN(C3CCCCC3)CC2)n2c(nc3ccccc32)c1C#N	-1
COc1cccc(NC(=O)COc2ccccc2C(N)=O)c1	-62
COc1ccc(C2=CSC3=NCCN23)cc1F	-8
COc1ccc(CNC(=O)c2cccc(N3CCCC3=O)c2)cc1	-24
O=C1C/C(=C/NCc2ccccc2)C(=O)N1	6
COc1ccc(N2CC(C(=O)Nc3ccc(N4CCOCC4)cc3)CC2=O)cc1 (stereo not given)	3

Compound activity as filed in PubChem.
